Assay results: PubChem BioAssay AID463082 (The Scripps Research Institute Molecular Screening Center, 2010)
In all, about 330,000 compounds went through this assay and about 4,900 (1.5%) were called active. The sample as a whole holds a higher share of actives than the screen did. A number with no mark means an inactive call.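 How the source made its calls: active means inhibition above the mean inhibition across the screen plus 3 SD (cut at about 25% in these data); inactive means the rest.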

target: Platelet-activating factor acetylhydrolase (Homo sapiens) (UniProt Q13093); assay: inhibition of plasma PAF acetylhydrolase – biochemical, fluorescence polarization, human, primary screen (AID 463082); conditions: recombinant pPAFAH, FP-rhodamine probe fluorescence polarization; at 3.39 µM; active compounds read high;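 further: inhibitors block binding of the rhodamine activity-based probe so polarization drops; 0% = enzyme with DMSO and 100% = wells lacking pPAFAH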
Sequence (Q13093 whole entry, looked up): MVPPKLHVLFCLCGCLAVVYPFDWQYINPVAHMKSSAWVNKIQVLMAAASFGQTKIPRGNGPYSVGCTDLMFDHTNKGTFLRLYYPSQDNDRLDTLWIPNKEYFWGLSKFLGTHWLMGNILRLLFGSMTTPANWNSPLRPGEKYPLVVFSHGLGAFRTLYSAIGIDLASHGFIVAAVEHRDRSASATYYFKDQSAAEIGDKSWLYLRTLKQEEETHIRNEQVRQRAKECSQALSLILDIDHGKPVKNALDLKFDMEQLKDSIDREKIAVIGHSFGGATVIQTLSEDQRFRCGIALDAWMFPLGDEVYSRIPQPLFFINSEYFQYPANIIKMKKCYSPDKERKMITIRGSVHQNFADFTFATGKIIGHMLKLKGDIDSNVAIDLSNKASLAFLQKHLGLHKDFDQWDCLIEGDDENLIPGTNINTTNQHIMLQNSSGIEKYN

Compound	inhibition
Cc1ccc(O/C=C2\OC(=O)c3ccccc32)cc1	-0.55%
CCC(=O)Nc1ccccc1N1CCN(S(C)(=O)=O)CC1	1.48%
Cc1ccc(-c2ccnc3[nH]n(-c4ccccc4)c(=O)c23)cc1	2.79%
CSC1=NC2(C)CCCCC2C12C=CC(=O)C=C2 (configuration not stated)	5.48%
CN(CCOc1ccccc1)C(=O)c1cc(-c2ccco2)nc2ccccc12	17.3%
O=C(NCCN1CCOCC1)c1cccc(S(=O)(=O)Nc2ccc(F)cc2)c1	22.9%
Cc1ccc(-c2cc(C(=O)NCc3cn(C)nc3C)c3cc(Br)ccc3n2)cc1	2.72%
Cc1cccc(NS(=O)(=O)c2ccc(C)c(C(N)=O)c2)c1	9.98%
C=CCC[C@H](Cc1ccc(F)cc1)C(=O)OC[C@@H](NC(=O)[C@@H](CC=C)CC(=O)N[C@H](CO)Cc1ccccc1)C(C)(C)C	4.14%
Cc1c(C(=O)OCC(=O)N(CCC#N)c2ccccc2)oc2c1ccc1ccccc12	-0.27%
CN(C(=O)CSc1nnc(-c2ccc3c(c2)OCO3)o1)C1CCS(=O)(=O)C1 (configuration not stated)	-3.28%
Cc1cc(O)c(Sc2ccccc2)c(=O)o1	3.25%
O=S(=O)(c1ccc(NC(=S)NN=C(C2CC2)C2CC2)cc1)N1CCOCC1	15%
Cc1onc(C(=O)NN)c1-c1csc(COc2ccccc2)n1	-3.91%
CCCCn1c(N)c(N(CC(C)C)C(=O)c2cnc(C)cn2)c(=O)[nH]c1=O	7.57%
c1ccc(C2CCC(N3CCC(N4CCCCC4)CC3)CC2)cc1 (configuration not stated)	4.58%
Cc1ccc(NC(=O)c2csc3c2CCCC3)cc1	1.78%
Cc1ccc(N=Cc2c(O)cc(C)oc2=O)c(C)c1	-5.2%
CC1CC1C(=O)OCC(=O)Nc1cccc(F)c1 (configuration not stated)	13.3%
CC(NC(=S)NC1CCCCC1)C(c1ccccc1)N1CCOCC1 (configuration not stated)	2.17%
COc1ccc(CNC(=O)Cc2ccc(-c3ccccc3)cc2)cc1OC	31.1% (active)
O=C(c1ccco1)N(Cc1nc2ccccc2c(=O)[nH]1)C1CCCC1	2.71%
CCOC(=O)c1cc(C#N)c(N2CCCCC2)nc1-c1ccccc1	4.27%

Compound	inhibition
COc1ccc(/C=C(\NC(=O)c2ccccc2)C(=O)NCCN2CCOCC2)cc1OC	4.35%
CC(C)Oc1c(Br)cc(Br)cc1/C=N/NC(N)=S	1.45%
O=C(CC1N=C2c3ccccc3N=C(SCc3ccccc3Cl)N2C1=O)NCc1ccco1 (configuration not stated)	6.79%
CC1(N2CCOCC2)CC2(O)C(=[N+]1[O-])CCc1nonc12 (configuration not stated)	11.9%
COc1cc(OC)cc(C(=O)NNC(=O)Cc2cccs2)c1	19.8%
CSc1ccc(C(=O)C2CCCN(C(=O)c3ccc(C)nc3)C2)cc1 (configuration not stated)	5.05%
CC(=O)c1sc2nc(SCC(=O)N3CCCCC3)[nH]c(=O)c2c1C	13.1%
Nc1c(C(=O)NCc2ccccc2)sc2nc3c(cc12)C(=O)CCC3	9%
COc1ccccc1OCCNC(=O)C(CCSC)NC(=O)COc1ccccc1 (configuration not stated)	1.04%
COC(=O)[C@]1(C)CCC[C@@]2(C)C3CC[C@]4(OC(C)=O)C[C@@]3(CCC21)CC4=NO (some centres not stated)	-4.31%
CC(=O)Nc1ccc(S(=O)(=O)NC(C)C(=O)OCC(=O)NC2CCCC2)cc1 (configuration not stated)	-1.59%
CCOC(=O)c1sc(NC(=O)C2CSC3(C)CCC(=O)N23)nc1C (configuration not stated)	0.96%
COc1ccccc1C(=O)NC(=S)Nc1ccccc1N1CCCCC1	5.28%
Cc1ccc(C(=O)OCC(=O)NC(=O)Cc2ccccc2)c(O)c1	5.13%
O=C(O)C(c1ccccc1)N1C(=O)/C(=C\c2ccc(-c3cccc(Cl)c3)o2)SC1=S (configuration not stated)	70.4% (active)
Cc1ccsc1C(=O)OCC(=O)NCCc1ccccc1	2.4%
COc1ccc(S(=O)(=O)N(C)CC(=O)N2CCCC2)cc1	-1%
CCSC1=C(C#N)C(=O)n2c1cc1c2CCCC1	8.15%
Cc1coc2c(O)cc3c(c12)OC1(N2CCCCC2)C(=O)NCCCC31 (configuration not stated)	27.6% (active)
COC/C=C/C1=CC2=CC(=O)C(C)(OC(=O)CCC(=O)OC)C(=O)C2=CO1 (configuration not stated)	32.3% (active)
CC(C)C(C)(C#N)NC(=O)CSc1nc2scc(-c3ccccc3)c2c(=O)[nH]1 (configuration not stated)	11.1%
O=C(Nc1ccc(OC(F)(F)F)cc1)c1ccc2c(c1)no[n+]2[O-]	25.4% (active)
Cc1ccc(/C=C2\SC(=S)N(CCC(=O)Nc3ccc(O)cc3)C2=O)cc1	4.61%

Compound	inhibition
Cc1nn(CC(=O)N/N=C/c2ccc(F)cc2)c(C)c1[N+](=O)[O-]	-6.43%
COC(=O)c1cc(S(=O)(=O)N2CCN(c3cc(C)ccc3C)CC2)c[nH]1	-4.07%
COc1ccc(CNC(=O)/C(C#N)=C/c2cccc(OC)c2OC)cc1	-1.57%
CN(C)S(=O)(=O)c1cccc(NC(=S)N/N=C/C(=O)c2ccccc2)c1	12.9%
Cn1nccc1NC(=O)Nc1ccc(OC(F)(F)F)cc1	-4.08%
O=C(COC(=O)Cc1ccc(F)cc1)Nc1cc(S(=O)(=O)N2CCOCC2)ccc1N1CCCC1	31% (active)
CCc1nnc(SCc2cccc(F)c2)nc1CC	7.48%
N#CC1=C(N)Oc2c(sc3ccccc23)C1c1ccco1 (configuration not stated)	26.5% (active)
COc1cccc(N2CC(NS(=O)(=O)c3ccc(Cl)cc3)CC2=O)c1 (configuration not stated)	9.38%
CSc1nnc(SCc2nc3sc(C(=O)O)c(C)c3c(=O)[nH]2)s1	49.9% (active)
COc1ccc(N2CC(C(=O)NCCN3C(=O)S/C(=C\c4cccnc4)C3=O)CC2=O)c(OC)c1 (configuration not stated)	65.4% (active)
CCc1ccc(CN2C(=O)c3ccccc3C2C(=O)NCC2CCCO2)cc1 (configuration not stated)	7.1%
Cc1cc(C)c2c(Cn3ccnc3)cc(=O)oc2c1	-1.95%
COc1ccc(N2CCN(C3CC(=O)N(c4ccc5c(c4)OCCO5)C3=O)CC2)cc1 (configuration not stated)	-4.08%
Cc1ccc(-n2c(Cc3cccs3)nnc2SCC(=O)OC(C)C)cc1	34% (active)
O=C(CSC1=Nc2ccccc2C2=NC(CC(=O)NCc3ccco3)C(=O)N12)NCc1ccco1 (configuration not stated)	5.99%
C=C(C)COc1ccc(-c2n[nH]c(C)c2-c2ccccc2OC)c(O)c1	26.2% (active)
CCOC(=O)N/N=C/c1cn(Cc2ccccc2Cl)c2ccccc12	30.1% (active)
CC(Cc1cccs1)N(Cc1ccc(Cl)cc1)C(=O)c1ccncc1 (configuration not stated)	6.35%
CCOC(=O)CNC(=O)CSc1ncccc1-c1nc2ccccc2[nH]1	3.09%
O=C(NC(=S)Nc1cccc2c(O)cccc12)c1cccc(Br)c1	8.85%
COC(=O)CCCC1=CC2=CC(=O)C(C)(OC(=O)c3cccs3)C(=O)C2=CN1c1cccc(C#N)c1 (configuration not stated)	7.86%
COC(=O)c1cc(S(=O)(=O)Nc2ccc(C)c(F)c2)c[nH]1	37.4% (active)

Compound	inhibition
O=C(O)c1ccc(N/N=C/c2cn(-c3ccccc3)nc2-c2cccs2)cc1	34% (active)
COc1cccc(CNC(=O)c2nnn(CC(=O)Nc3cc(Cl)ccc3C)c2N)c1	-8.08%
C#CCOCCOCCOCCNc1nc(N2CCN(C(=O)C(Cc3ccc(O)cc3)n3cc(C(N)CC(C)C)nn3)CC2)nc(N2CCN(C(=O)C(Cc3ccc(O)cc3)n3cc(C(N)C(C)CC)nn3)CC2)n1 (configuration not stated)	0.55%
COc1ccc(/C=N/NC(=O)c2ccc3c(c2)OCCO3)c(OC)c1	11.5%
COc1ccc(C(=O)/C=C/c2ccc(OC3CSC3)cc2)cc1	1.34%
Cc1ccnc2nc(C(=O)Nc3nnc(-c4ccccc4)o3)nn12	8.88%
COc1cccc(/C=N/NC(=O)c2[nH]nc3c2CCc2ccccc2-3)c1O	43.7% (active)
NS(=O)(=O)c1ccc(CNC(=O)c2cccc(Oc3ccccc3)c2)cc1	4.17%
CCN1C(=O)[C@@H]2[C@@H](c3ccc(-c4ccc(OC)cc4)c(OC)c3)N3CCC[C@@]3(C(=O)OC)[C@@H]2C1=O	2.25%
CC(=O)Oc1cccc(N2C(=O)CC(Nc3ccc(N4CCOCC4)cc3)C2=O)c1 (configuration not stated)	25.3% (active)
CCc1ccc(C(CNc2nc(C(F)(F)F)nc3ccccc23)N(C)C)cc1 (configuration not stated)	-1.56%
COc1ccccc1NC1=NC(c2ccc(Cl)cc2)N=C(N)N1 (configuration not stated)	1.26%
Cc1ccc(S(=O)(=O)NCc2cn3ccsc3n2)c(C)c1	3.63%
O=C(CNC(=O)c1n[nH]c2ccccc12)Nc1cc(Cl)ccc1Cl	-4.9%
O=C(Nc1ccc(F)c([N+](=O)[O-])c1)C1CCCO1 (configuration not stated)	-1.09%
Cc1ccc(-c2nc(SCC(=O)Nc3ccccc3OC(F)F)c3c(C)c(C(=O)O)sc3n2)cc1	1.04%
O=C(CCCN1C(=O)/C(=C/c2ccccc2)SC1=S)Nc1ccc(O)cc1	3.48%
O=C(Nc1cccc(S(=O)(=O)NC2=NCCC2)c1)C1CCCCC1	3.38%
Cc1ccccc1NC(=O)c1cc(S(=O)(=O)Nc2cccc(C(=O)O)c2)ccc1Cl	2.58%
CN(CC(=O)N1CCN(c2ccccc2)CC1)S(=O)(=O)c1cccs1	-1.58%
Cc1ccccc1-n1c(SCC(=O)Nc2cccc3ccccc23)nc(O)cc1=O	45.7% (active)
COc1ccc(CN2C(CC(=O)Nc3cccnc3)c3ccc(C(F)(F)F)cc3S2(=O)=O)cc1 (configuration not stated)	6.11%
CC(=O)c1ccc(-c2nnc(CCC(=O)N(C)Cc3cnc4ccccn34)o2)s1	3.22%
